# Results filed as inconclusive are left out. Entries that show only a call come without a potency. Activity calls are given as the source filed them. The call rests on the fitted dose curve; in most records, active means well fitted curve in the direction sought with a large enough effect; inconclusive means small, poorly fitted or top-dose-only effect, or another doubt; inactive means no such curve, though single readings can be large; an effect the other way counts as inactive or inconclusive.
# Key:
# [1] = molecular target: Aldehyde dehydrogenase, mitochondrial (Homo sapiens) (UniProt P05091); assay: qHTS for Inhibitors of the Aldehyde Dehydrogenase Family (ALDH2) Primary screen (AID 2061308); further: nearly all actives have a fitted effect of over 55% in size
# [2] = molecular target: Retinaldehyde dehydrogenase 3 (Homo sapiens) (UniProt P47895); assay: qHTS for Inhibitors of the Aldehyde Dehydrogenase Family (ALDH1A3) Primary screen (AID 2061315)
SMILES,Potency [1],Potency [2]
CC(C)c1cc(C(=O)N2CC[C@H](NC(=O)C3CC3)C2)n[nH]1,inactive,inactive
COc1ccccc1-c1ncc(C)c(NCc2ccc(-c3cccnc3)cc2)n1,inactive,inactive
Cc1ccc(S(=O)(=O)Nc2ccc(C(=O)Nc3nc(-c4ccc(Cl)cc4)cs3)cc2)cc1,inactive,inactive
O=C(/C=C/c1ccc(C(F)(F)F)cc1)Nc1cccc([S+](=O)([O-])Nc2ccccc2F)c1,inactive,inactive
N#Cc1nc(-c2cccc3ccccc23)oc1NC1COC1,inactive,inactive
Fc1cccc(-c2ccc(Nc3nc(-c4ccncc4)nc4ccccc34)cc2F)c1,inactive,inactive
COc1ccc(C(=O)Nc2nnc(-c3ccco3)o2)cc1,inactive,inactive
O=S(=O)(c1ccc2c(c1)OCCO2)N1C[C@@H]2C[C@H]1CN2S(=O)(=O)c1c(F)cccc1F,inactive,inactive
O=C1CCCC2=C1C(c1[nH]ncc1Cl)NC(=NCCc1ccccc1)N2 (stereo not drawn),inactive,inactive
N#Cc1nc(Nc2cc(F)cc(F)c2)c2ncn(CCN3CCCC3)c2n1,inactive,inactive
O=C1c2ccccc2C(=O)N1c1cccc(Cl)c1,inactive,inactive
CCOc1ccc(CCNC(=O)C2(c3ccccc3)CC2)cc1OCC,inactive,inactive
FC(F)(F)c1cc(-c2ccc(CNc3nc(-c4ccccc4C(F)(F)F)nc4ccccc34)cc2)cc(C(F)(F)F)c1,inactive,inactive
COc1ccc(C2Nc3ccccc3C(=O)N2Cc2ccccc2)cc1COc1cccc(C)c1 (stereo not drawn),inactive,inactive
